Molecules are shown by their SMILES. About 55 (4%) of roughly 1,300 compounds were called active.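 The calls were made as follows: active = fitted EC50 between 10 nM and 100 µM, Hill slope size 0.5 to 2, real signal loss, low interference; inactive = the rest.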 These entries were drawn from the full list. Potency and affinity values are given separately.

This passage reports outcome results from the GenesisPotency data set.

The target of this assay is Ras-related C3 botulinum toxin substrate 1, Mus musculus (UniProt P63001). Description: inhibitors of activated mutant Rac1 GTP binding, dose response, biochemical, multiplex, GST-Rac1 beads, Bodipy-FL-GTP, flow cytometry (AID 1339).
Turning to `COC(=O)c1cccc(NC(=O)c2nn(C)c(=O)c3ccccc23)c1`, the result was inactive. Regarding `Cc1ccc(C)c(N(CC(N)=O)S(C)(=O)=O)c1`, the result was inactive. In the case of `Cc1nc2ccc(NC(=O)COc3ccccc3)cc2s1`, the compound was called inactive. Regarding `CCOC(=O)Cn1c(=O)c2c(nc(N3CCCCC3)n2C)n(C)c1=O`, the outcome was inactive. For the compound `Cc1cccc(CNc2nc(C)ccc2C(=O)O)c1`, the compound was classed as inactive. With `CCc1ccccc1NCc1sc(C(=O)O)cc1C`, the compound was classed as inactive. For `O=C(O)c1ccc(CNCc2ccc(F)cc2)s1`, the compound was classed as inactive. Take `Cc1cc(C(F)F)n2nc(C(=O)Nc3ccc(S(=O)(=O)N4CCCCCC4)cc3)nc2n1`: the compound was classed as inactive. As to `CCC(=O)c1ccc(OCC(=O)O)c(OC)c1`, the compound was called inactive.

For `O=C(CNC(=O)c1ccco1)OCN1C(=O)c2ccccc2C1=O`, the compound was classed as inactive. Consider `COc1ccc(CCNC(=O)C2CCCN2C(=O)NC2CCCCC2)cc1OC` (stereo not given), for which the call was inactive. Consider `CC(C)(C)NC(=O)CSc1nccn1Cc1ccccc1`, for which the compound was classed as inactive. Take `CCCCNC(=O)c1cc([N+](=O)[O-])[nH]n1`: the result was inactive. Take `Nc1nc(CN2CCN(c3ccccc3F)CC2)nc(N2CCCc3ccccc32)n1`: the result was inactive. As for `CCn1c2ccccc2c2nc3cc(C(=O)O)ccc3nc21`, the outcome was inactive. As to `COc1cccc(OCc2c(C)cccc2C)c1C(=O)O`, the call was inactive. Turning to `COc1cccc(NC(=O)NCCCN2CCN(c3ccc(F)cc3)CC2)c1`, the outcome was inactive. As for `Cc1nn(-c2ccc(F)cc2)c(Cl)c1/C=C(\CCC(=O)O)c1nc2ccccc2s1`, the call was inactive. With `Cn1c(=O)cc(N2CCOCC2)[nH]c1=O`, the call was inactive.

Consider `Cc1cc2nc3c(=O)n(C4CCCCC4)c(=O)[nH]c3nc2cc1N`, for which the result was inactive. Consider `CNC(=O)C(C)NS(=O)(=O)c1ccc(F)cc1` (stereo not given), for which the compound was classed as inactive. Consider `NC(=O)COC(=O)c1cccc2c1-c1ccccc1C2=O`, for which the compound was called inactive. With `O=C(O)c1cc([N+](=O)[O-])ccc1NCc1ccccc1Cl`, the result was inactive. Take `COc1cc(-c2cc(=O)c3c(O)cc(O)cc3o2)ccc1O`: the compound was classed as inactive. For the compound `O=C(Cc1ccc(Nc2nc(=S)[nH]c3ccccc23)cc1)NC1CCCCC1`, the call was inactive.

For the compound `Cc1cc(C(F)(F)F)c(C#N)c(SCC(=O)Nc2nc3ccccc3s2)n1`, the outcome was inactive. On to `O=C(CSc1n[nH]c(=O)[nH]c1=O)N/N=C/c1ccccc1`, for which the call was inactive.

On to `O=C1CN=C(c2ccccc2)c2cc(Br)ccc2N1Cc1cc(=O)n2ccccc2n1`, for which the call was inactive. `CC(C)[C@H](NC(=O)c1ccccc1)C(=O)OCC(=O)NCCc1ccc(F)cc1`: the outcome was inactive.

As to `O=C(NCc1cccs1)c1cccn2c(=O)c3sccc3nc12`, the call was inactive. Take `Cc1cc(C)cc(C(=O)N(NC(=O)Nc2ccc(Cl)cc2)C(C)(C)C)c1`: the compound was classed as inactive. Consider `Cn1c(NC(=S)Nc2ccccc2)nc2ccccc21`, for which the compound was classed as inactive.

As to `O=C(Nc1cccc(-c2ccc3nncn3n2)c1)c1ccco1`, the compound was classed as inactive. `CC(C)CCNC(=O)Cc1ccc(Nc2nc(=S)[nH]c3ccccc23)cc1`: the result was inactive. Turning to `CCOc1c2ccc(C(=O)N[C@H](C)C3CCCCC3)cc2nn1CCOC`, the compound was classed as inactive. For `CS(=O)(=O)N1N=C(c2ccccc2)CC1c1ccc2c(c1)OCO2` (stereo not given), the result was inactive. For the compound `Cc1ccc(-c2cn3cccc(C)c3n2)cc1`, the call was inactive. Consider `CN1CCN(c2ccccc2NC(=O)c2ccc(-c3cccc([N+](=O)[O-])c3)o2)CC1`, for which the result was inactive.

As to `O=C(O)C1CCCN1C(=O)OCc1ccccc1` (stereo not given), the compound was classed as inactive.

As to `COc1ccc([N+](=O)[O-])cc1NC(=S)NC(NC(=O)Cc1ccc(OC)c(OC)c1)C(Cl)(Cl)Cl` (stereo not given), the outcome was inactive. The result for `Cc1ccc(-c2ccc(/C=C(\C#N)C(=O)Nc3cc(C)nn3-c3ccccc3)o2)cc1` reads “inactive”; that for `Cc1cccc2cc(CN(Cc3cccs3)C(c3nnnn3C3CCCC3)C(C)C)c(=O)[nH]c12` (stereo not given), “inactive”; that for `Cc1cccc(OCCSc2nc3ccccc3n2CC(=O)O)c1C`, “inactive”. For the compound `CC(C)(C)c1ccc(OCCSc2nc3ccccc3n2CC(=O)O)cc1`, the call was inactive. Regarding `COc1ccc(OC)c(/C=N/NC(=O)c2ccc(Cn3cc([N+](=O)[O-])cn3)o2)c1`, the outcome was inactive. With `O=C(Nc1nc(-c2ccc(S(=O)(=O)N3CCCC3)cc2)cs1)c1cccs1`, the outcome was inactive. The result for `Nc1cccc(S(=O)(=O)c2cccc(N)c2)c1` reads “inactive”; that for `Cc1ccc(/C=C(\CCC(=O)O)c2nc3ccccc3s2)cc1[N+](=O)[O-]`, “inactive”; that for `Cc1c(NC(=O)CCN2C(=O)c3ccccc3C2=O)c(=O)n(-c2ccccc2)n1C`, “inactive”. Regarding `C=C(C)COc1ccc(-c2n[nH]c(C)c2-c2ccc(Br)cc2)c(O)c1`, the call was inactive. The result for `CCc1ccc(OCc2ccc(C(=O)O)o2)cc1` reads “inactive”.

As for `COc1ccc(N/C=C/c2nc(SC)nnc2C)cc1`, the outcome was inactive.

For `CCC(OC(=O)c1cc2sccc2n1C)C(=O)NCc1ccco1` (stereo not given), the call was inactive. As to `Br.COc1cc(NS(=O)(=O)c2ccc(Nc3nc(-c4ccccc4)cs3)cc2)nc(OC)n1`, the result was inactive.

With `COc1ccc(-c2nn3c(-c4ccccn4)nnc3s2)cc1OC`, the call was inactive. Regarding `COc1ccccc1-n1cc([C@@H]2C[C@H]3CN(c4ccccc4)C(=O)[C@]34CCCN24)cn1`, the compound was classed as inactive. For `CC(=O)OC(C(=O)NC1CCCCC1)c1ccc(Cl)cc1` (stereo not given), the outcome was inactive. Take `COc1ccc(-c2nnc(S/C(=C/c3ccc(Cl)cc3)C(=O)O)o2)cc1`: the outcome was inactive. `CC(C)C(=O)N1CCN(c2ccccc2NC(=O)c2cccc(Cl)c2)CC1`: the compound was called inactive. The result for `Cc1nc2ncccn2c1-c1csc(Nc2ccccc2)n1` reads “inactive”; that for `Cc1cccc(CNc2ncccc2C(=O)O)c1`, “inactive”. Turning to `COC(=O)c1ccc(COc2ccccc2/C=N/Nc2cccc(C(=O)O)c2)cc1`, the call was inactive. With `C=CCc1ccc(OCc2ccc(C(=O)O)o2)c(OC)c1`, the compound was called inactive. Under `Cc1ccc(-n2c(SCc3cc(=O)n4ccsc4n3)nnc2-c2cccnc2)c(C)c1` stands “inactive”; under `COc1cccc(OCc2ccccc2Br)c1C(=O)O`, “inactive”. For `CCc1nnc(NC(=O)CSc2nnc(CNc3ccc(F)cc3)n2C2CCCCC2)s1`, the outcome was inactive.

As to `CN(C)CCN(C(=O)c1ccc(N2C(=O)CCC2=O)cc1)c1nc2cc3c(cc2s1)OCO3.Cl`, the call was inactive.

Regarding `Cc1cc(C)n2nc(C(=O)Nc3ccc(S(=O)(=O)N4CCCC4)cc3)nc2n1`, the call was inactive. The result for `COc1ccc(/C=N/n2c(N)c(S(=O)(=O)c3cccs3)c3nc4ccccc4nc32)cc1OC` reads “inactive”; that for `O=C(Oc1cccc(O)c1)C1CCCCC1`, “inactive”. As to `COc1cc(NC(=O)c2cccs2)c(OC)cc1NC(=O)CCC(=O)Nc1cccc2ncccc12.Cl`, the compound was classed as inactive. As to `CC1(C)Cc2c(sc(NC(=O)c3ccc(Br)o3)c2C#N)CO1`, the compound was classed as inactive. Turning to `C=CCNc1nc(=S)[nH]c2cc(OC)c(OC)cc12`, the call was inactive. `O=C(COC(=O)/C=C/c1cccs1)Nc1ccc2ccccc2c1`: the call was inactive. Turning to `Cc1nc(NC(=O)/C=C/c2ccc(Cl)cc2Cl)sc1C(=O)N(C)C`, the call was inactive. `O=C(C1CCCO1)N1CCN(C(=S)Nc2ccccc2C(F)(F)F)CC1` (stereo not given): the compound was classed as inactive. For `COc1ccc(CC(=O)Nc2ccc(C(=O)Nc3nccs3)cc2)cc1OC`, the compound was classed as inactive. `CS(=O)(=O)c1ccc(C(=O)OCc2nnc(-c3ccccc3)o2)cc1[N+](=O)[O-]`: the result was inactive.

In the case of `N#CC(c1ccc(Cl)nn1)c1ccc(Cl)cc1Cl` (stereo not given), the compound was classed as inactive. Under `Cc1cc(C)c2sc(N(CCN(C)C)C(=O)c3cc(Cl)sc3Cl)nc2c1.Cl` stands “inactive”.
